Screens (PubChem)
A selection: hits, their analogues and other compounds. The true share with any hit is near 10%.
aGal spleen mod = inhibits or activates alpha-galactosidase in human spleen homogenate | hit rate 0.008% among 240,000 | human spleen homogenate, 4MU-alpha-Gal fluorescence, 40 min | Potency, µM (highest dose often 80 µM), without a hit: at the highest dose activity change, negative = inhibition, most hits filed as inhibitors | AID 2107;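 note: potency is the fitted concentration of half-maximal effect; 0% = enzyme with vehicle and -100% = no enzyme basal signal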
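qHTS titration in buffer at pH 5.0. Alpha-galactosidase activity in spleen homogenate was measured via 4-methylumbelliferone release from 1 mM fluorogenic substrate after 40 min at 37C and a pH 10 stop. AC50 came from Hill fits of control-normalized data.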
GLA inh pH 4.5 = alpha-galactosidase A (human) inhibition, pH 4.5. P06280. purified enzyme, 4-MU-alpha-Gal fluorescence, pH 4.5. activity change, negative = inhibition, % at 105 µM. 230,000 tested, under 10 active;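 note: 0% = full activity with enzyme and -100% = basal without enzyme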
Target sequence (P06280 whole entry, looked up): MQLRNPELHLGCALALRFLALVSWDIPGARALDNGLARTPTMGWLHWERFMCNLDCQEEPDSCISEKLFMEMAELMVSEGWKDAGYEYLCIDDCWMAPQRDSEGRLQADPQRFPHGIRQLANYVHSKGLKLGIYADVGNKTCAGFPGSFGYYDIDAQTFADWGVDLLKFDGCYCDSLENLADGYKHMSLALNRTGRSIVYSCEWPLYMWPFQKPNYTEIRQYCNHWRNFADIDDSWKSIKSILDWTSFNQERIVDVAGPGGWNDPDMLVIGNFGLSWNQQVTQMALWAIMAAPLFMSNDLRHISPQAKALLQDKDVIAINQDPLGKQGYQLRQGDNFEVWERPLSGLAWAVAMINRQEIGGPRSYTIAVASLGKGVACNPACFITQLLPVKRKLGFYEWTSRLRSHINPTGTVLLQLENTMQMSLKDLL
HPGD inh = blocks human HPGD enzyme activity; hit rate 4.3% among 150,000; purified HPGD, NADH fluorescence kinetic, PGE2 substrate; Potency, µM, inactives show at the top dose activity change, negative = inhibition, usual class: inhibitors; AID 894; P15428; active = well fitted inhibition curve with a large enough effect, not every such curve was filed as active; inconclusive = small, poorly fitted or top-dose-only effect, or another doubt; inactive = no such curve, though single readings can be large or run the other way; note: potency is the fitted concentration of half-maximal effect
Target sequence (P15428 whole entry, looked up): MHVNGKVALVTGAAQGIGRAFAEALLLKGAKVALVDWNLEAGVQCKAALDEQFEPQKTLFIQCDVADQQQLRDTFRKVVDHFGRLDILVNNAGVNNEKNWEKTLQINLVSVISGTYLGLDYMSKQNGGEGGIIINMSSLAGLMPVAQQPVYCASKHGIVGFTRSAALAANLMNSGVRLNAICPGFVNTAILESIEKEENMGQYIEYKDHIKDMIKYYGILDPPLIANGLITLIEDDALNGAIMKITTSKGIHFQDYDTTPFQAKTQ
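NADH formation kinetics: reaction with 30 uM PGE2 and 1 mM NAD+ (final), 20 nM enzyme, Tris-HCl pH 8 with Tween 20, after 15 min compound preincubation at room temperature. Fluorescence change, last versus first of five reads.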
ALDH1A1 block = blocks purified human ALDH1A1 activity; Purified ALDH1A1, NADH fluorescence, propionaldehyde substrate; Potency, µM (titrated, usually from 75.3 µM), for inactives: at the highest dose activity, negative = inhibition, actives largely listed as inhibitors; hit rate 7.3% among 220,000; active = well fitted inhibition curve with a large enough effect, not every such curve was filed as active; inconclusive = small, poorly fitted or top-dose-only effect, or another doubt; inactive = no such curve, though single readings can be large or run the other way;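 note: potency is the fitted concentration of half-maximal effect; plate controls were no enzyme wells and a reference inhibitor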
ALOX12 inhib = inhibitors of human 12-lipoxygenase (ALOX12); P18054; purified 12-hLO, xylenol orange hydroperoxide absorbance; Potency, µM (series often up to 57.1 µM), without a hit: at the top dose activity change, negative = inhibition, usual class: inhibitors; hit rate 0.12% among 150,000; AID 1452; note: potency is the fitted concentration of half-maximal effect; nearly all actives have a fitted effect of over 55% in size
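Lipoxygenase turnover measured by absorbance at 573 and 405 nm after Fe-XO development. Human 12hLO 150 nM, arachidonate 40 uM, pH 7.0 Hepes buffer with detergent; 15 min compound preincubation, 30 min reaction.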
PNC assembly inh = perinucleolar compartment assembly inhibition. PC3M PTB-GFP, PNC prevalence imaging, 16 h; stronger effect = lower value. hit rate 3.1% among 140,000. AID 2417. activity change (PNC), negative = inhibition, % at 10 µM;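 active = readout at or below -70, meaning at least 70% loss of cells showing the perinucleolar compartment, a nuclear body marking cancer cells; inconclusive = readout between -30 and a set limit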;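 note: plate controls were DMSO wells for no effect and camptothecin positive control wells for full effect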
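Compounds are pinned in duplicate onto adhered PC3M cells stably expressing GFP-tagged PTB and incubated 16 h at 37 C. Cells are then fixed, nuclei stained with Hoechst, and PNC-positive cells counted.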
Starred values were filed as active, the others as inactive; u = inconclusive; x = no result given; [ ] = another dose, or the depositor's remark. Unless noted, calls come from the whole dose curve; as a rule, active = well fitted curve in the direction sought with a large enough effect; inconclusive = small, poorly fitted or top-dose-only effect, or another doubt; inactive = no such curve, though single readings can be large; an effect the other way counts as inactive or inconclusive. Unless noted, % is set by controls: 0 for no effect and ±100 for the full control effect.

SMILES | aGal spleen mod | GLA inh pH 4.5 | HPGD inh | ALDH1A1 block | ALOX12 inhib | PNC assembly inh
O=C(O)CSC(=S)N1CCCC1 | 3% | -11 | x | x | x | x
CC1(C)CNC(=O)c2sc(N3CCCCC3)nc2C1 | -8% | 3 | -14% | -6% | -2% | u
C#CCCCO/N=C1/C[C@@H](O)[C@@H](O)[C@@H]2[C@@H]3C(=O)N(C[C@@H]4CCCO4)C(=O)[C@H]3CC[C@@H]12 | -2%[17.5 µM] | x | x | -1%[13.5 µM] | x | x
CC(=O)Nc1sc2c(c1C#N)CCC2 | 1% | 3 | x | -1% | x | x
CCOc1ccc(C(=O)c2cccs2)cc1 | 7% | 4 | 16µM* | 1% | 0% | 17
CC1(C)CC(=O)C(C=Nc2cccc(/N=C/C3=C(O)CC(C)(C)CC3=O)n2)=C(O)C1 | 12% | 9 | -19% | 3.5µM* | -4% | 24
CCOC(=O)/C=C/C(=O)OCC(=O)Nc1c(Cl)cccc1Cl | -5% | -4 | x | -2% | x | x
CC(=O)O[C@H]1C(=O)[C@@]2(C)C([C@H](OC(=O)c3ccccc3)[C@]3(O)C[C@H](OC(=O)[C@H](O)[C@@H](NC(=O)c4ccccc4)c4ccccc4)C(C)=C1C3(C)C)[C@]1(OC(C)=O)CO[C@@H]1C[C@@H]2O (some centres not stated) | 20% | -27 | -23% | 6% | x | x
S=c1[nH]nc(-c2cccnc2)n1Cc1ccccc1 | 8% | 3 | -27% | 14µM* | 20% | 37
CCOc1ccc2nc(SC3CC(=O)N(c4cccc(OC)c4)C3=O)sc2c1 (configuration not stated) | 3% | 5 | -16% | 20µM* | 1% | u
C1=CC2CC1CC2CN1CCN(c2ccccc2)CC1 (configuration not stated) | -13% | -4 | 3% | -8% | -3% | -81*
Cc1ccc(N2C(=O)CC(NCC3CCCO3)C2=O)cc1 (configuration not stated) | 8% | 6 | x | 20µM* | x | x
c1c2c(cc3sc(N4CCOCC4)nc13)OCO2 | -4% | -11 | 28µM* | 10µM* | -4% | -6
CC(=O)N(CC(O)CN(C(C)=O)c1c(I)c(C(=O)NC[C@@H](O)CO)c(I)c(C(=O)NC[C@@H](O)CO)c1I)c1c(I)c(C(=O)NC[C@@H](O)CO)c(I)c(C(=O)NC[C@@H](O)CO)c1I | 4%[29.1 µM] | -4 | 2% | -7%[20.9 µM] | -2%[25.6 µM] | x
Cn1cccc1C(=O)N1CCC2(CCCN(C(=O)Nc3cccc(C#N)c3)C2)CC1 | -3% | x | -2% | 4% | 0% | x
CC(C)CNC(=O)c1ccc(NC(=O)c2cccs2)cc1 | 1% | 1 | 18µM* | -1% | -1% | -3
O=C(COC(=O)CCCN1C(=O)c2cccc3cccc(c23)C1=O)Nc1cccc(Br)c1 | -3% | -13 | u | u | -2% | 21
Cn1cc([N+](=O)[O-])c(C(=O)Nc2cc(Oc3cccnc3)cc([N+](=O)[O-])c2)n1 | -1% | 10 | -7% | 13µM* | 2% | u
CCc1nnc(NC(=O)CCn2cnc3ccccc3c2=O)s1 | 5% | -1 | x | u | x | x
Cn1c(-c2ccc3c(c2)OCO3)cnc1NCc1ccccc1Cl | -6% | 7 | x | u | x | x
COC(=O)C1=C(C)NC(=S)N(C(C)=O)C1c1ccc(OC)c(OC)c1 (configuration not stated) | 5% | 0 | -17% | -13% | 0% | u
C[C@@H](CC(=O)O)[C@@H](N)C(=O)O | 6% | 0 | 2% | 4% | -2% | x
COc1ccc(-c2nc(-c3ccccc3)[nH]c(=O)c2C#N)cc1 | 8% | 5 | 20µM* | -1% | -3% | -20
O=C(NCc1ccco1)c1ccc(COc2ccccc2Cl)cc1 | -7% | -1 | 14µM* | u | 1% | 57
CN1CCN(C(=O)/C(C#N)=C/c2ccc(F)cc2)CC1 | -5% | 4 | x | 1.8µM* | x | x
SMILES | aGal spleen mod | GLA inh pH 4.5 | HPGD inh | ALDH1A1 block | ALOX12 inhib | PNC assembly inh
COc1cc(C=O)c([N+](=O)[O-])cc1OC | -6% | -6 | -20% | 11µM* | -9% | x
COC(=O)CSc1ncnc2c1cnn2Cc1ccccc1 | 5% | -9 | -19% | -5% | -5% | -1
O=C(NNc1c(Cl)cc(Cl)cc1Cl)C1CCC1 | -7% | 6 | 32µM* | 16% | -1% | 32
CC(=O)Oc1ccc(N2C(=O)C3C4C=CC(C5CC45)C3C2=O)cc1[N+](=O)[O-] (configuration not stated) | 2% | -7 | -29% | 6.3µM* | 3% | -12
O=C1NC2(CCCCC2)Oc2ccccc21 | -4% | -6 | -12% | 16µM* | 3% | 28
COc1ccccc1NCC(=O)N/N=C/c1cccnc1 | -6% | -8 | -21% | u | 3% | u
COC(=O)c1cc(CC(=O)c2ccc(O)cc2O)c(C)o1 | -1% | 3 | 16µM* | 5% | -15% | 32
CC(/C=N/NC(=O)c1cccs1)=C\c1ccco1 | -1% | -6 | x | 7.9µM* | x | x
O=C(Nc1nc2ccccc2n1Cc1ccc(Cl)cc1)c1ccco1 | -2% | -3 | u | -8% | -3% | 35
COc1cccc(OC)c1C(=O)N1CCN(S(=O)(=O)c2ccccc2)CC1 | 6% | 5 | -6% | -2% | 13% | -99*
Cc1cc(C=O)c(C)n1-c1cc(C(=O)O)cc(C(=O)O)c1 | -5% | 9 | x | -11% | x | x
O=C(NCc1ccccc1)c1nc2c(nnn2Cc2cccc(Cl)c2)c(=O)[nH]1 | 2% | u | 2.5µM* | 15% | -1% | -28
CCCN1C(=O)c2cc(C(=O)O)ccc2C1O (configuration not stated) | -9% | -1 | -13% | -11% | -3% | u
COc1ccc(C(=O)NCC(=O)OCC(=O)Nc2cc([N+](=O)[O-])ccc2F)cc1 | 6% | -10 | x | 1.6µM* | x | x
Cc1ccc(-n2c(C3CC3c3ccc(Cl)cc3)n[nH]c2=S)cc1 (configuration not stated) | -5% | -28 | 8.9µM* | 7% | u | u
O=C(O)c1ccc(CN2CCOCC2)o1 | -3% | 8 | x | 4% | x | x
Cc1ccc(N(C(=O)c2cc3ccccc3oc2=O)C2C=CS(=O)(=O)C2)cc1 (configuration not stated) | -1% | -1 | x | u | 1% | -10
CC1CCCN(C(=O)c2ccncc2)C1 (configuration not stated) | -3% | 4 | -30% | 3% | -5% | u
CC/C=C\C/C=C\C/C=C\C/C=C\C/C=C\C/C=C\CCC(=O)NCCCC(=O)O | 1% | 3 | -8% | 2% | 0% | x
O=C(N/N=C/c1ccc(N2CCCCC2)o1)C(O)(c1ccccc1)c1ccccc1 | -11% | -4 | 32µM* | u | -4% | u
CCN(CC)c1ccc(/C=N/NC(=O)c2c(Cl)cnn2C)c(O)c1 | 1% | 2 | -26% | u | 1% | 11
c1ccc(-n2cc(CN3CCCC3)c(-c3ccc4c(c3)OCO4)n2)cc1 | 6% | -6 | x | u | x | x
CCC(=O)N(Cc1cc(=O)[nH]c2ccccc12)c1ccccc1C | -6% | -1 | x | -8% | x | x
Cc1ccc(N2C(=O)C3C(C2=O)C(C(=O)c2ccc(Cl)cc2)N2CCCC32)cc1 (configuration not stated) | 0% | -9 | -23% | u | u | u
